Experimental data: the supplement of paper PMC8975748
Counter-ions that a name gives are not always drawn. ± gives the standard deviation of the averaged measurements.

Legend:
[1] = test system: Saccharomyces cerevisiae BY4741 SeMeCo community; assay: z-score of prototroph abundance vs DMSO median; higher = larger share of this subpopulation than in DMSO controls; details: 10 µM; 24 h; SM minimal medium; subpopulation (auxotrophy): Prototroph
Method in brief: (§1)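 Automated confocal microscopy of paraformaldehyde-fixed cells was used to follow a Saccharomyces cerevisiae BY4741 community carrying four plasmids, each restoring one auxotrophy and encoding a distinct fluorescent protein. The community was pre-grown overnight to OD600 1.0, diluted to 0.3, and added at 70 µl to 384-well plates acoustically predosed with library drugs (10 µM final) for 24 h of growth in minimal SM medium. Single-auxotroph fluorescent strains set thresholds and autofluorescence correction, and each subpopulation's abundance was scored as a z-score against the vehicle-well median.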

[2] = test system: Saccharomyces cerevisiae BY4741 SeMeCo community; assay: z-score of subpopulation abundance vs DMSO median, subpopulation auxotrophic for U; higher = larger share of this subpopulation than in DMSO controls; details: 10 µM; 24 h; SM minimal medium; subpopulation (auxotrophy): U
Method in brief: as §1

[3] = test system: Saccharomyces cerevisiae BY4741 SeMeCo community; assay: z-score of subpopulation abundance vs DMSO median, subpopulation auxotrophic for H; higher = larger share of this subpopulation than in DMSO controls; details: 10 µM; 24 h; SM minimal medium; subpopulation (auxotrophy): H
Method in brief: as §1

[4] = test system: Saccharomyces cerevisiae BY4741 SeMeCo community; assay: z-score of subpopulation abundance vs DMSO median, subpopulation auxotrophic for LU; higher = larger share of this subpopulation than in DMSO controls; details: 10 µM; 24 h; SM minimal medium; subpopulation (auxotrophy): LU
Method in brief: as §1

[5] = test system: Saccharomyces cerevisiae BY4741 SeMeCo community; assay: z-score of subpopulation abundance vs DMSO median, subpopulation auxotrophic for LM; higher = larger share of this subpopulation than in DMSO controls; details: 10 µM; 24 h; SM minimal medium; subpopulation (auxotrophy): LM
Method in brief: as §1

[6] = test system: Saccharomyces cerevisiae BY4741 SeMeCo community; assay: z-score of subpopulation abundance vs DMSO median, subpopulation auxotrophic for HM; higher = larger share of this subpopulation than in DMSO controls; details: 10 µM; 24 h; SM minimal medium; subpopulation (auxotrophy): HM
Method in brief: as §1

[7] = test system: Saccharomyces cerevisiae BY4741 SeMeCo community; assay: z-score of subpopulation abundance vs DMSO median, subpopulation auxotrophic for HU; higher = larger share of this subpopulation than in DMSO controls; details: 10 µM; 24 h; SM minimal medium; subpopulation (auxotrophy): HU
Method in brief: as §1

[8] = test system: Saccharomyces cerevisiae BY4741 SeMeCo community; assay: z-score of subpopulation abundance vs DMSO median, subpopulation auxotrophic for UM; higher = larger share of this subpopulation than in DMSO controls; details: 10 µM; 24 h; SM minimal medium; subpopulation (auxotrophy): UM
Method in brief: as §1

[9] = test system: Saccharomyces cerevisiae BY4741 SeMeCo community; assay: z-score of subpopulation abundance vs DMSO median, subpopulation auxotrophic for HL; higher = larger share of this subpopulation than in DMSO controls; details: 10 µM; 24 h; SM minimal medium; subpopulation (auxotrophy): HL
Method in brief: as §1

[10] = test system: Saccharomyces cerevisiae BY4741 SeMeCo community; assay: z-score of subpopulation abundance vs DMSO median, subpopulation auxotrophic for HLU; higher = larger share of this subpopulation than in DMSO controls; details: 10 µM; 24 h; SM minimal medium; subpopulation (auxotrophy): HLU
Method in brief: as §1

[11] = test system: Saccharomyces cerevisiae BY4741 SeMeCo community; assay: z-score of subpopulation abundance vs DMSO median, subpopulation auxotrophic for HLM; higher = larger share of this subpopulation than in DMSO controls; details: 10 µM; 24 h; SM minimal medium; subpopulation (auxotrophy): HLM
Method in brief: as §1

[12] = test system: Saccharomyces cerevisiae BY4741 SeMeCo community; assay: z-score of subpopulation abundance vs DMSO median, subpopulation auxotrophic for HUM; higher = larger share of this subpopulation than in DMSO controls; details: 10 µM; 24 h; SM minimal medium; subpopulation (auxotrophy): HUM
Method in brief: as §1

[13] = test system: Saccharomyces cerevisiae BY4741 SeMeCo community; assay: z-score of subpopulation abundance vs DMSO median, subpopulation auxotrophic for LUM; higher = larger share of this subpopulation than in DMSO controls; details: 10 µM; 24 h; SM minimal medium; subpopulation (auxotrophy): LUM
Method in brief: as §1

[14] = test system: Saccharomyces cerevisiae BY4741 SeMeCo community; assay: z-score of subpopulation abundance vs DMSO median, subpopulation auxotrophic for HLUM; higher = larger share of this subpopulation than in DMSO controls; details: 10 µM; 24 h; SM minimal medium; subpopulation (auxotrophy): HLUM
Method in brief: as §1

[15] = test system: Saccharomyces cerevisiae BY4741 SeMeCo community; assay: mean cell size (pixel area) (pixels); higher = larger cells; details: 10 µM; 24 h; SM minimal medium
Method in brief: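 Mean cell pixel area per well was determined by automated confocal microscopy with Harmony analysis of paraformaldehyde-fixed cells. The cells, a Saccharomyces cerevisiae BY4741 community of four plasmids that each complement one auxotrophy and carry a fluorescent marker, were incubated for 24 h with drug at a final 10 µM in SM medium in 384-well plates. Numbers are averaged over 3 replicates. Same SeMeCo high-content imaging drug screen: Selleck FDA-approved drugs at 10 µM, 24 h in SM medium, 384-well plates, 3 replicates.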

[16] = test system: Saccharomyces cerevisiae BY4741 SeMeCo community; assay: z-score of subpopulation abundance vs DMSO median, subpopulation auxotrophic for L; higher = larger share of this subpopulation than in DMSO controls; details: 10 µM; 24 h; SM minimal medium; subpopulation (auxotrophy): L
Method in brief: as §1

CC(C)[N+](C)(CCOC(=O)C1c2ccccc2Oc2ccccc21)C(C)C [Propantheline bromide]
z-score of prototroph abundance [1]: 0.94 | z-score of subpopulation abundance [2]: -0.28 | z-score of subpopulation abundance [3]: 0.9 | z-score of subpopulation abundance [4]: -0.92 | z-score of subpopulation abundance [5]: -0.04 | z-score of subpopulation abundance [6]: 0.76 | z-score of subpopulation abundance [7]: -0.76 | z-score of subpopulation abundance [8]: -1.12 | z-score of subpopulation abundance [9]: -0.65 | z-score of subpopulation abundance [10]: -1.23 | z-score of subpopulation abundance [11]: -0.74 | z-score of subpopulation abundance [12]: -1.29 | z-score of subpopulation abundance [13]: -1.5 | z-score of subpopulation abundance [14]: -0.56

C[C@]12CC[C@@H]3c4ccc(O)cc4CC[C@H]3[C@@H]1CC[C@@H]2O [Estradiol]
mean cell size [15]: 12.7 ± 0.21 | z-score of prototroph abundance [1]: 0.44 | z-score of subpopulation abundance [2]: 0.01 | z-score of subpopulation abundance [3]: 0.3 | z-score of subpopulation abundance [4]: -0.02 | z-score of subpopulation abundance [5]: -0.16 | z-score of subpopulation abundance [6]: -0.39 | z-score of subpopulation abundance [7]: -1.02 | z-score of subpopulation abundance [8]: -0.27 | z-score of subpopulation abundance [9]: -0.05 | z-score of subpopulation abundance [10]: 0.9 | z-score of subpopulation abundance [11]: -0.66 | z-score of subpopulation abundance [14]: 1.17

CC1=C[C@H]2C(=O)O[C@H]3C[C@@H](C/C=C(\C)C[C@@H](C)/C=C/C=C4\CO[C@H](/C1=N\O)[C@@]42O)O[C@@]1(CC[C@H](C)[C@@H](C)O1)C3.CC[C@H]1O[C@]2(CC[C@@H]1C)C[C@@H]1C[C@@H](C/C=C(\C)C[C@@H](C)/C=C/C=C3\CO[C@@H]4/C(=N\O)C(C)=C[C@@H](C(=O)O1)[C@]34O)O2 [Milbemycin Oxime]
mean cell size [15]: 12.36 ± 0.099 | z-score of prototroph abundance [1]: 0.31 | z-score of subpopulation abundance [16]: 0.14 | z-score of subpopulation abundance [2]: -0.74 | z-score of subpopulation abundance [3]: 2.17 | z-score of subpopulation abundance [5]: -0.44 | z-score of subpopulation abundance [6]: 0.15 | z-score of subpopulation abundance [7]: 0.42 | z-score of subpopulation abundance [8]: -1.12 | z-score of subpopulation abundance [9]: 1.42 | z-score of subpopulation abundance [10]: -0.11 | z-score of subpopulation abundance [11]: -0.22 | z-score of subpopulation abundance [12]: 0.03 | z-score of subpopulation abundance [13]: -0.87 | z-score of subpopulation abundance [14]: -0.41

CN[C@@H]1[C@H](O[C@H]2[C@H](O[C@H]3[C@H](O)[C@@H](O)[C@H](N=C(N)N)[C@@H](O)[C@@H]3N=C(N)N)O[C@@H](C)[C@]2(O)C=O)O[C@@H](CO)[C@H](O)[C@H]1O [Streptomycin sulfate]
mean cell size [15]: 11.99 ± 0.031 | z-score of prototroph abundance [1]: 0.05 | z-score of subpopulation abundance [3]: 0.36 | z-score of subpopulation abundance [4]: -0.25 | z-score of subpopulation abundance [5]: -0.12 | z-score of subpopulation abundance [7]: 0.65 | z-score of subpopulation abundance [8]: 0.8 | z-score of subpopulation abundance [9]: -0.36 | z-score of subpopulation abundance [10]: -0.4 | z-score of subpopulation abundance [11]: -0.57 | z-score of subpopulation abundance [12]: 0.39 | z-score of subpopulation abundance [14]: -0.41

O=C(O)CCCCCCCC(=O)O [Azelaic acid]
mean cell size [15]: 12.4 ± 0.2 | z-score of prototroph abundance [1]: -0.32 | z-score of subpopulation abundance [16]: -0.32 | z-score of subpopulation abundance [2]: 0.62 | z-score of subpopulation abundance [3]: 0.43 | z-score of subpopulation abundance [4]: 1.26 | z-score of subpopulation abundance [5]: 0.3 | z-score of subpopulation abundance [6]: -0.04 | z-score of subpopulation abundance [7]: 0.63 | z-score of subpopulation abundance [8]: -0.2 | z-score of subpopulation abundance [9]: -0.5 | z-score of subpopulation abundance [10]: 0.77 | z-score of subpopulation abundance [12]: 0.47 | z-score of subpopulation abundance [13]: -0.32 | z-score of subpopulation abundance [14]: 1.13

CO[C@H]1C[C@@H]2CC[C@@H](C)[C@@](O)(O2)C(=O)C(=O)N2CCCC[C@H]2C(=O)O[C@H]([C@H](C)C[C@@H]2CC[C@H](n3cnnn3)[C@H](OC)C2)CC(=O)[C@H](C)/C=C(\C)[C@@H](O)[C@@H](OC)C(=O)[C@H](C)C[C@H](C)/C=C/C=C/C=C/1C [Zotarolimus(ABT-578)]
mean cell size [15]: 13.94 ± 0.041 | z-score of prototroph abundance [1]: -17.5 | z-score of subpopulation abundance [16]: 0.32 | z-score of subpopulation abundance [2]: 3.68 | z-score of subpopulation abundance [3]: 14.4 | z-score of subpopulation abundance [4]: 3.23 | z-score of subpopulation abundance [5]: 2.28 | z-score of subpopulation abundance [6]: 23.2 | z-score of subpopulation abundance [7]: 23.5 | z-score of subpopulation abundance [9]: 15.7 | z-score of subpopulation abundance [10]: 18.8 | z-score of subpopulation abundance [11]: 18.4 | z-score of subpopulation abundance [13]: 5.72 | z-score of subpopulation abundance [14]: 31.4

COc1ccc2cc(CCC(C)=O)ccc2c1 [Nabumetone]
mean cell size [15]: 12.5 ± 0.13 | z-score of prototroph abundance [1]: 1 | z-score of subpopulation abundance [16]: -1.25 | z-score of subpopulation abundance [3]: -1.58 | z-score of subpopulation abundance [4]: -0.78 | z-score of subpopulation abundance [5]: -1.42 | z-score of subpopulation abundance [6]: -0.96 | z-score of subpopulation abundance [7]: -0.64 | z-score of subpopulation abundance [8]: -0.41 | z-score of subpopulation abundance [9]: -1.5 | z-score of subpopulation abundance [10]: -0.94 | z-score of subpopulation abundance [11]: -0.91 | z-score of subpopulation abundance [13]: -0.43 | z-score of subpopulation abundance [14]: -1.51
